PME-1 inh: blocks human protein phosphatase methylesterase 1 | Q9Y570 | recombinant PME-1, FP-Rh probe fluorescence polarization | inhibition, % at 5.9 µM | 0.53% of 320,000 active;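 active = inhibition above the campaign mean of all compounds plus 3 SD, cut at about 26% in these data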;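 also: competitive labeling of PME-1 active site by serine hydrolase directed probe; inhibitors block probe labeling so polarization falls and inhibition rises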
Fam108B counter: Fam108B inhibition, counter-screen for RBBP9 inhibitors | recombinant Fam108B, FP-Rh probe fluorescence polarization | inhibition, % at 9.51 µM | 0.33% of 300,000 active;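 active = inhibition above the screen mean inhibition plus 3 SD, computed separately per campaign, cut at about 18% in these data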;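 also: inhibitors lower polarization as less probe binds the enzyme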
pPAFAH inh: inhibitors of human plasma PAF acetylhydrolase (pPAFAH); recombinant pPAFAH, FP-rhodamine probe fluorescence polarization; inhibition, % at 3.39 µM; 1.5% of 330,000 active; AID 463082;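 active = inhibition above the mean inhibition across the screen plus 3 SD, cut at about 25% in these data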;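 also: inhibitors block binding of the rhodamine activity-based probe so polarization drops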
PAFAH2 inh: PAFAH2 (human) inhibition; Q99487; recombinant PAFAH2, FP-rhodamine activity probe, fluorescence polarization; inhibition, % at 3.39 µM; 0.99% of 340,000 active; AID 492956;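 active = inhibition above the mean over all tested compounds plus 3 SD, cut at about 30% in these data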;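 also: inhibitors block probe labeling of enzyme so polarization drops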
PAFAH1B2 FP inh: inhibitors of human PAFAH1B2. 1.2% of 340,000 active. recombinant PAFAH1B2, FP-rhodamine activity probe, fluorescence polarization. inhibition, % at 3.39 µM;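 active = inhibition above the mean of all tested compounds plus 3 SD, cut at about 24% in these data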
Target sequence (P68402 whole entry, looked up): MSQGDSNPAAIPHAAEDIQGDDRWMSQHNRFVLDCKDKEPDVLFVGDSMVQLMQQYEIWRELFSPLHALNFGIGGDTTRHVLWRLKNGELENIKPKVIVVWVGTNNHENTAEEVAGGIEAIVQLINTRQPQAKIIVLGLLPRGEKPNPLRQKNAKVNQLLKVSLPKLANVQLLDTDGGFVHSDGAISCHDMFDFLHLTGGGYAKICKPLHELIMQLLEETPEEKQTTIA
PAFAH1B3 FP inh: blocks human PAF acetylhydrolase 1B catalytic subunit 3; Q15102; recombinant PAFAH1B3, FP-rhodamine probe, fluorescence polarization; inhibition, % at 3.39 µM; 0.28% of 340,000 active; AID 492972;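 active = inhibition above the screen-wide average of all tested compounds plus 3 SD, cut at about 25% in these data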
Target sequence (Q15102 whole entry, looked up): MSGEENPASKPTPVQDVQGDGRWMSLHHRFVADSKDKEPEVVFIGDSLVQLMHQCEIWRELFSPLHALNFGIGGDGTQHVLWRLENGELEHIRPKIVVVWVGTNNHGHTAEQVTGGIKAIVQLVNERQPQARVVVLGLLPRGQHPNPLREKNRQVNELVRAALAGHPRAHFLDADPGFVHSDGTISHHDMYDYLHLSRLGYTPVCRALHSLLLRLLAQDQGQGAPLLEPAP
Numbers stand for hits. Hits are enriched below; roughly 2.9% of the tested compounds scored in any of these assays.

For C[C@H](O)[C@@H]1C(=O)N2CCc3ccc(-c4ccccc4)cc3[C@@H]2C[C@@H]1N(C)C(=O)c1ccc(C#N)cc1 the results were PAFAH2 inh inactive, PAFAH1B2 FP inh inactive and PAFAH1B3 FP inh inactive.
For CC(C)(C)c1cc[n+](-c2[nH]c(=O)sc2/C=N/N=C(\[O-])c2cccnc2)cc1 the results were PME-1 inh inactive, Fam108B counter inactive, pPAFAH inh inactive, PAFAH2 inh inactive, PAFAH1B2 FP inh inactive and PAFAH1B3 FP inh inactive.
Screening CCC(C)[C@H]1CNC(=S)N1CCc1cc(C(F)(F)F)cc(C(F)(F)F)c1 (stereo not given in full) returned PME-1 inh inactive, Fam108B counter inactive, pPAFAH inh 27, PAFAH2 inh inactive, PAFAH1B2 FP inh inactive and PAFAH1B3 FP inh inactive.
`Cc1ccc(SCC(=O)Nc2cccc(C)c2)cc1` gave PME-1 inh inactive, Fam108B counter inactive, pPAFAH inh inactive, PAFAH2 inh inactive, PAFAH1B2 FP inh 29 and PAFAH1B3 FP inh inactive.
Screening CN(Cc1cnn(C)c1)C(=O)C1CCC(=O)N(Cc2ccc(Cl)cc2)C1 (stereo not given) returned PME-1 inh inactive, Fam108B counter inactive, pPAFAH inh inactive, PAFAH2 inh inactive, PAFAH1B2 FP inh inactive and PAFAH1B3 FP inh inactive.
Cc1ccc(NC(=O)c2sccc2C)nc1 was read as PME-1 inh inactive, Fam108B counter inactive, pPAFAH inh inactive, PAFAH2 inh inactive, PAFAH1B2 FP inh inactive and PAFAH1B3 FP inh inactive.
`CCOC(=O)N1CCN(Cc2nc3cc(NC(=O)c4ccco4)ccc3n2C)CC1` gave PME-1 inh inactive, Fam108B counter inactive, pPAFAH inh inactive, PAFAH2 inh inactive, PAFAH1B2 FP inh inactive and PAFAH1B3 FP inh inactive.
For Cc1ccc(OCCNC(=O)CCc2nc3sc4c(c3c(=O)[nH]2)CCCC4)cc1 the results were PME-1 inh inactive, Fam108B counter inactive, pPAFAH inh inactive, PAFAH2 inh inactive, PAFAH1B2 FP inh 27 and PAFAH1B3 FP inh inactive.
`CC(C)c1cc(C(=O)N2CCCC(Nc3ccc(F)cc3)C2)n[nH]1` (stereo not given) gave PME-1 inh inactive, Fam108B counter inactive, pPAFAH inh inactive, PAFAH2 inh inactive, PAFAH1B2 FP inh 24 and PAFAH1B3 FP inh inactive.
`COc1ccc(C)cc1NC(=O)COC(=O)c1ccccc1SCC(=O)N1CCCC1` gave PME-1 inh inactive, Fam108B counter inactive, pPAFAH inh inactive, PAFAH2 inh inactive, PAFAH1B2 FP inh inactive and PAFAH1B3 FP inh inactive.
`CN(C)c1cccc(C(=O)OCC(=O)Nc2ccccc2-c2ccccc2)c1` gave PME-1 inh inactive, Fam108B counter inactive, pPAFAH inh inactive, PAFAH2 inh inactive, PAFAH1B2 FP inh inactive and PAFAH1B3 FP inh inactive.
Screening O=C(Nc1ccc(-c2cnco2)cc1)c1ccc(Cl)cc1 returned PME-1 inh inactive, Fam108B counter inactive and pPAFAH inh 28.5.
For CC1CCN(C(=O)CN(c2ccc3c(c2)OCCO3)S(=O)(=O)c2ccccc2)CC1 the results were PME-1 inh inactive, Fam108B counter inactive, pPAFAH inh inactive, PAFAH2 inh inactive, PAFAH1B2 FP inh inactive and PAFAH1B3 FP inh inactive.
CC(/C=N/NC(=O)NC1CCCCC1)=C\c1ccccc1 was read as PME-1 inh inactive, Fam108B counter inactive, pPAFAH inh 29.1, PAFAH2 inh inactive, PAFAH1B2 FP inh inactive and PAFAH1B3 FP inh inactive.
For C=CC[C@H](CC(=O)NCCO)C(=O)N[C@H](COC(=O)[C@@H](CC=C)Cc1ccc(F)cc1)c1ccccc1 the results were pPAFAH inh inactive, PAFAH2 inh inactive, PAFAH1B2 FP inh 25 and PAFAH1B3 FP inh inactive.
For COCCN=c1scc(-c2ccc3c(c2)NC(=O)CO3)n1/N=C(\C)c1ccc(O)cc1 the results were PME-1 inh inactive, Fam108B counter inactive, pPAFAH inh inactive, PAFAH2 inh inactive, PAFAH1B2 FP inh inactive and PAFAH1B3 FP inh inactive.
Screening Cc1[nH]n(-c2ncc(-c3ccccc3)s2)c(=O)c1C(c1ccc(Br)cc1)C(C#N)C#N (stereo not given) returned PME-1 inh inactive, Fam108B counter inactive, pPAFAH inh 27.4, PAFAH2 inh inactive, PAFAH1B2 FP inh inactive and PAFAH1B3 FP inh inactive.
O=[N+]([O-])c1cc([N+](=O)[O-])c2oc(-c3ccccc3)c(Br)c2c1O was read as PAFAH2 inh 46, PAFAH1B2 FP inh 43 and PAFAH1B3 FP inh 28.
For Cc1cccc(N2C(=O)C3CCCN3C2=S)c1C (stereo not given) the results were PME-1 inh inactive, pPAFAH inh inactive, PAFAH2 inh inactive, PAFAH1B2 FP inh inactive and PAFAH1B3 FP inh inactive.
CCOc1ccccc1NC(=S)N1CCN(c2ccccc2F)CC1 was read as PAFAH2 inh inactive, PAFAH1B2 FP inh inactive and PAFAH1B3 FP inh inactive.
`Cc1cc(F)ccc1NC(=O)c1ccc(NS(=O)(=O)c2cc(C(C)(C)C)ccc2C)cc1` gave PME-1 inh inactive, Fam108B counter inactive, pPAFAH inh 25, PAFAH2 inh inactive, PAFAH1B2 FP inh inactive and PAFAH1B3 FP inh inactive.
Screening CCOc1cc(C(=O)N=c2sccn2C)ccc1OC(F)F returned PME-1 inh inactive, Fam108B counter inactive, pPAFAH inh inactive, PAFAH2 inh inactive, PAFAH1B2 FP inh inactive and PAFAH1B3 FP inh inactive.
Screening COc1ccc(C(=O)O)cc1NC(=S)NC(=O)C(c1ccccc1)c1ccccc1 returned PME-1 inh inactive, Fam108B counter inactive, pPAFAH inh inactive, PAFAH2 inh inactive, PAFAH1B2 FP inh inactive and PAFAH1B3 FP inh inactive.
`Cc1ccccc1NS(=O)(=O)c1ccc(NC(=O)c2nc3ncccn3n2)cc1` gave PME-1 inh inactive, Fam108B counter inactive, pPAFAH inh 29, PAFAH2 inh inactive, PAFAH1B2 FP inh inactive and PAFAH1B3 FP inh inactive.
Cc1cccc(NC(=O)NNC(=O)c2cc3ccccc3cc2O)c1C was read as PME-1 inh inactive, Fam108B counter inactive, pPAFAH inh 34, PAFAH2 inh inactive, PAFAH1B2 FP inh inactive and PAFAH1B3 FP inh inactive.
Screening Cc1cc(C)nc(SCC(=O)N/N=C/c2cccn2-c2ccc(O)cc2)n1 returned PME-1 inh inactive, Fam108B counter inactive, pPAFAH inh inactive, PAFAH2 inh inactive, PAFAH1B2 FP inh 28 and PAFAH1B3 FP inh inactive.
O=C(CN1CCN(S(=O)(=O)c2ccc(F)cc2)CC1)NC1CCCC1 was read as PME-1 inh inactive, Fam108B counter inactive, pPAFAH inh inactive, PAFAH2 inh inactive, PAFAH1B2 FP inh inactive and PAFAH1B3 FP inh inactive.
Screening NC(=S)N/N=C/c1ccc(-c2ccc(SC(F)F)cc2)o1 returned PME-1 inh inactive, Fam108B counter inactive, pPAFAH inh 27, PAFAH2 inh inactive, PAFAH1B2 FP inh inactive and PAFAH1B3 FP inh inactive.
For O=C(CCc1ccc(S(=O)(=O)N2CCOCC2)cc1)N/N=C/c1ccc(O)c(O)c1O the results were PME-1 inh inactive, Fam108B counter inactive, pPAFAH inh 27.8, PAFAH2 inh inactive, PAFAH1B2 FP inh inactive and PAFAH1B3 FP inh inactive.
O=C(N/N=C/C=C/c1ccco1)/C(=C/c1ccccc1)NC(=O)c1ccccc1 was read as PME-1 inh inactive, Fam108B counter inactive, pPAFAH inh 31, PAFAH2 inh inactive, PAFAH1B2 FP inh inactive and PAFAH1B3 FP inh inactive.
